In ChEMBL document CHEMBL1961873, “Compounds: GSK PKIS; Assays: Nanosyn kinase panel” (2012):
Values joined by “and” are separate entries in the source; they are usually repeats but may differ in a detail not shown here. Identical values can stand only once.

The compounds below were run against T1, Inhibitor of nuclear factor kappa-B kinase subunit alpha (Homo sapiens) (UniProt O15111). Conditions: at 0.1 µM.
T1 sequence (whole entry): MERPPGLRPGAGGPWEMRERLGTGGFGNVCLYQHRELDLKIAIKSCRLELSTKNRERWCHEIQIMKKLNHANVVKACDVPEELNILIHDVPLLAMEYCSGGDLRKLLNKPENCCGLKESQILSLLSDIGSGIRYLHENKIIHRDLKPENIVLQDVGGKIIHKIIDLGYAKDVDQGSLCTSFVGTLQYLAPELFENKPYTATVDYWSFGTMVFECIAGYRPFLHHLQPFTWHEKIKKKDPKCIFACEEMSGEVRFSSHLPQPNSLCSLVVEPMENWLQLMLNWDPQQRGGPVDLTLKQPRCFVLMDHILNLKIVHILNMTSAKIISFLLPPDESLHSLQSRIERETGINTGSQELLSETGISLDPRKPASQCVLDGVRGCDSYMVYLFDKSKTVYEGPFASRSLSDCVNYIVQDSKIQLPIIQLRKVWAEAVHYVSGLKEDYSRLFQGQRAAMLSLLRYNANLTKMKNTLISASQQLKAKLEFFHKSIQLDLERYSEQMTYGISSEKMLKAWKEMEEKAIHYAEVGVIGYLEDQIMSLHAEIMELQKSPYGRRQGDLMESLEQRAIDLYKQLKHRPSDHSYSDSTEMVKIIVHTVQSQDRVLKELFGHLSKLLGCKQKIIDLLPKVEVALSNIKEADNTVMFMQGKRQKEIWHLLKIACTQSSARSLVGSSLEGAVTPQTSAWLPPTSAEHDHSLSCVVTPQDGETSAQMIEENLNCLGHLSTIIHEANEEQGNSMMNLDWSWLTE
`CN1CCC(C(=O)Nc2n[nH]c3nc(-c4ccc(O)cc4)c(Br)cc23)CC1` was tested, and the inhibition was 1.72% and -1.22%.
`CS(=O)(=O)CCNCc1ccc(-c2ccc3ncnc(Nc4ccc(OCc5ccccc5)cc4)c3c2)o1` was tested, and the inhibition was 4.92%.
For `O=C1Nc2ccccc2/C1=C1\CCc2cc(O)ccc21`, the inhibition was 13%.
`CNC(=O)c1cncc(/C=C/c2ccccc2C)c1` gave an inhibition of 1.86%.
Compound `NC(=O)c1ccc2c(-c3ccnc(NCCCO)n3)c(-c3ccc(F)cc3)nn2c1` has an inhibition of 8.35%.
`N#Cc1cccc(Nc2ncc(-c3ccccc3)o2)c1` showed an inhibition of 5.02%.
For `CN1CCN(Cc2ccc(-c3cc4ncnc(Nc5ccc(OCc6cccc(F)c6)c(Cl)c5)c4s3)o2)CC1`, the inhibition was 4.53% and 11.4%.
`NS(=O)(=O)c1cccc(N/C=C2\C(=O)Nc3ccccc32)c1` was tested, and the inhibition was 4.81%.
`COc1ccc(Nc2ncc(-c3ccccc3)o2)cc1OC` gave an inhibition of 5.31%.
`CCn1c(-c2nonc2N)nc2cncc(C(=O)NCCNC)c21` showed an inhibition of 8.82%.
For `NS(=O)(=O)c1ccc(N/N=C2\C(=O)Nc3cccc(CCc4ccncc4)c32)cc1`, the inhibition was -0.34%.
`c1ccc(-c2n[nH]cc2-c2ccnc(-c3ccc(OCCn4ccnc4)cc3)c2)nc1` gave an inhibition of 4.99%.
Compound `c1cnn2ncc(-c3ccnc(NCCCN4CCOCC4)n3)c2c1` has an inhibition of 8.06%.
With `CCN1CCC(C(=O)Nc2n[nH]c3nnc(-c4cccc(F)c4F)cc23)CC1` the inhibition was -3.04%.
Compound `O=C(Nc1n[nH]c2nnc(-c3cccnc3)cc12)C1CC1` has an inhibition of 0.84%.

What follows are compounds tested against T1, Inhibitor of nuclear factor kappa-B kinase subunit alpha (Homo sapiens). Conditions: at 1 µM.
Compound `Cc1ccc(-c2cc3c(NC(=O)C4CC4)ncnc3o2)cc1` has an inhibition of 1.2%.
For `Nc1nccc(-c2c(-c3ccc(F)cc3)ncn2C2CCNCC2)n1`, the inhibition was 8.44% and 4.4%.
`CS(=O)(=O)Nc1ccc(-c2ccc3c(NC(=O)C4CC4)n[nH]c3c2)cc1` showed an inhibition of -3.42%.
Work on `Cn1c(-c2nonc2N)nc2cnccc21` yielded an inhibition of 7.51%.
With `Cc1cc(O)cc(C)c1/C=C/c1cncc(C(N)=O)c1` the inhibition was 1.26%.
`CNC(=O)c1sc(-n2cnc3cc(OC)c(OC)cc32)cc1OCc1ccccc1C(F)(F)F` showed an inhibition of 6.49%.
Work on `COC(=O)Nc1nc2ccc(Oc3ccc(NC(=O)Nc4cc(C(F)(F)F)ccc4F)cc3)cc2s1` yielded an inhibition of -0.96%.
`COc1cc2c(cc1Nc1nc(Nc3cccc(F)c3C(N)=O)c3cc[nH]c3n1)N(C(=O)CN1CCN(C(C)C)CC1)CC2` was tested, and the inhibition was 4.05%.
For `CS(=O)(=O)CCNCc1ccoc1-c1ccc2ncnc(Nc3ccc(OCc4ccccc4)cc3)c2c1`, the inhibition was 8.23%.
In the case of `O=C(O[C@H]1CN[C@H](C#Cc2cc3ncnc(Nc4ccc5c(cnn5Cc5ccccc5)c4)c3s2)C1)N1CCOCC1`, the inhibition is reported as -2.78%.
With `COc1c(C(N)=O)cc(-c2ccc(Cl)cc2)cc1-c1ccc(S(N)(=O)=O)cc1` the inhibition was 1.32%.
Compound `CCS(=O)(=O)c1ccc(OC)c(Nc2ncc(-c3cccc(C(C)=O)c3)o2)c1` has an inhibition of -1.11%.
In the case of `CNC(=O)c1ncccc1Nc1nc(Nc2cc3c(cc2OC)CCCN3C(=O)CN(C)C)nc2[nH]ccc12`, the inhibition is reported as 7.49%.
`CC(C)c1ccc(-c2cc(-c3c[nH]nc3-c3ccccn3)ccn2)cc1` was tested, and the inhibition was -4.49%.
`Fc1cccc(COc2ccc(Nc3ncncc3C#Cc3ccccc3)cc2Cl)c1` was tested, and the inhibition was 4.54%.
`FC(F)(F)CNc1nccc(-c2cnn3ncccc23)n1` gave an inhibition of 9.86%.
For `CN1CCC(C(=O)Nc2n[nH]c3nc(-c4ccc(O)cc4)c(Br)cc23)CC1`, the inhibition was -1.54% and 2.39%.
Compound `CS(=O)(=O)CCNCc1ccc(-c2ccc3ncnc(Nc4ccc(OCc5ccccc5)cc4)c3c2)o1` has an inhibition of 3.98%.
`O=C1Nc2ccccc2/C1=C1\CCc2cc(O)ccc21` gave an inhibition of 5.45%.
`CNC(=O)c1cncc(/C=C/c2ccccc2C)c1` was tested, and the inhibition was 2.32%.
`NC(=O)c1ccc2c(-c3ccnc(NCCCO)n3)c(-c3ccc(F)cc3)nn2c1` showed an inhibition of 4.86%.
In the case of `N#Cc1cccc(Nc2ncc(-c3ccccc3)o2)c1`, the inhibition is reported as 3.79%.
For `CN1CCN(Cc2ccc(-c3cc4ncnc(Nc5ccc(OCc6cccc(F)c6)c(Cl)c5)c4s3)o2)CC1`, the inhibition was 2.93% and 6.95%.
Work on `NS(=O)(=O)c1cccc(N/C=C2\C(=O)Nc3ccccc32)c1` yielded an inhibition of 3.57%.
In the case of `COc1ccc(Nc2ncc(-c3ccccc3)o2)cc1OC`, the inhibition is reported as 3.86%.
Work on `CCn1c(-c2nonc2N)nc2cncc(C(=O)NCCNC)c21` yielded an inhibition of 14.1%.
`NS(=O)(=O)c1ccc(N/N=C2\C(=O)Nc3cccc(CCc4ccncc4)c32)cc1` gave an inhibition of 1.3%.
`c1ccc(-c2n[nH]cc2-c2ccnc(-c3ccc(OCCn4ccnc4)cc3)c2)nc1` gave an inhibition of 3.64%.
`c1cnn2ncc(-c3ccnc(NCCCN4CCOCC4)n3)c2c1` showed an inhibition of 9.01%.
`CCN1CCC(C(=O)Nc2n[nH]c3nnc(-c4cccc(F)c4F)cc23)CC1` showed an inhibition of 3.59%.
In the case of `O=C(Nc1n[nH]c2nnc(-c3cccnc3)cc12)C1CC1`, the inhibition is reported as -0.73%.

These compounds were tested against T2, Inhibitor of nuclear factor kappa-B kinase subunit beta (Homo sapiens) (UniProt O14920). Conditions: at 0.1 µM.
T2 sequence (whole entry): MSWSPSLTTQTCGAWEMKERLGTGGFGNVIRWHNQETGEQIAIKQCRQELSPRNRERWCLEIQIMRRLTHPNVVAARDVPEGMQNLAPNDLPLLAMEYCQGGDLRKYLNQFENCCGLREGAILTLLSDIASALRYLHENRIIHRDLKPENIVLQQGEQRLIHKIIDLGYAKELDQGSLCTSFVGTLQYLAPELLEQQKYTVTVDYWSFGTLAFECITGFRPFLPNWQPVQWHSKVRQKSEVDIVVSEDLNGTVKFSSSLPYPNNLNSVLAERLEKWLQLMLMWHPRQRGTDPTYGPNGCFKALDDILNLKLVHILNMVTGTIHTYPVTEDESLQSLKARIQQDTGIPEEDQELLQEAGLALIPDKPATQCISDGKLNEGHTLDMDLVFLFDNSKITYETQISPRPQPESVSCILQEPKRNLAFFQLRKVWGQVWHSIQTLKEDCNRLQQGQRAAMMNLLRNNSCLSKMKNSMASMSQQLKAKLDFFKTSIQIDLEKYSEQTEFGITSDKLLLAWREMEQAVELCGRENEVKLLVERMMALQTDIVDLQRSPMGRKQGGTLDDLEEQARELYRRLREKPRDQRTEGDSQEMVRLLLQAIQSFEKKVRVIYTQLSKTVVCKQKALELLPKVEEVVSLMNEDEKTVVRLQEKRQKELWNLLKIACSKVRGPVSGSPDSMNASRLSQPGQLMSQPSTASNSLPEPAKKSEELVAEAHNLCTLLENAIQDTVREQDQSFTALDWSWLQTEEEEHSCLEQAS
`Cc1ccc(-c2cc3c(NC(=O)C4CC4)ncnc3o2)cc1` showed an inhibition of 2.98%.
For `Nc1nccc(-c2c(-c3ccc(F)cc3)ncn2C2CCNCC2)n1`, the inhibition was -3.54% and 0.6%.
`CS(=O)(=O)Nc1ccc(-c2ccc3c(NC(=O)C4CC4)n[nH]c3c2)cc1` showed an inhibition of 3.69%.
Work on `Cn1c(-c2nonc2N)nc2cnccc21` yielded an inhibition of 5.29%.
`Cc1cc(O)cc(C)c1/C=C/c1cncc(C(N)=O)c1` showed an inhibition of 1.7%.
For `CNC(=O)c1sc(-n2cnc3cc(OC)c(OC)cc32)cc1OCc1ccccc1C(F)(F)F`, the inhibition was 4.41%.
In the case of `COC(=O)Nc1nc2ccc(Oc3ccc(NC(=O)Nc4cc(C(F)(F)F)ccc4F)cc3)cc2s1`, the inhibition is reported as 3.58%.
With `COc1cc2c(cc1Nc1nc(Nc3cccc(F)c3C(N)=O)c3cc[nH]c3n1)N(C(=O)CN1CCN(C(C)C)CC1)CC2` the inhibition was 5.51%.
With `CS(=O)(=O)CCNCc1ccoc1-c1ccc2ncnc(Nc3ccc(OCc4ccccc4)cc3)c2c1` the inhibition was -1.24%.
For `O=C(O[C@H]1CN[C@H](C#Cc2cc3ncnc(Nc4ccc5c(cnn5Cc5ccccc5)c4)c3s2)C1)N1CCOCC1`, the inhibition was -1.3%.
Work on `COc1c(C(N)=O)cc(-c2ccc(Cl)cc2)cc1-c1ccc(S(N)(=O)=O)cc1` yielded an inhibition of 6.58%.
Work on `CCS(=O)(=O)c1ccc(OC)c(Nc2ncc(-c3cccc(C(C)=O)c3)o2)c1` yielded an inhibition of 5.35%.
Compound `CNC(=O)c1ncccc1Nc1nc(Nc2cc3c(cc2OC)CCCN3C(=O)CN(C)C)nc2[nH]ccc12` has an inhibition of 2.85%.
Work on `CC(C)c1ccc(-c2cc(-c3c[nH]nc3-c3ccccn3)ccn2)cc1` yielded an inhibition of 1.97%.
In the case of `Fc1cccc(COc2ccc(Nc3ncncc3C#Cc3ccccc3)cc2Cl)c1`, the inhibition is reported as 8.5%.
For `FC(F)(F)CNc1nccc(-c2cnn3ncccc23)n1`, the inhibition was 4.92%.
For `CN1CCC(C(=O)Nc2n[nH]c3nc(-c4ccc(O)cc4)c(Br)cc23)CC1`, the inhibition was 6.9% and 3.32%.
In the case of `CS(=O)(=O)CCNCc1ccc(-c2ccc3ncnc(Nc4ccc(OCc5ccccc5)cc4)c3c2)o1`, the inhibition is reported as 5.26%.
Work on `O=C1Nc2ccccc2/C1=C1\CCc2cc(O)ccc21` yielded an inhibition of 5.41%.
Compound `CNC(=O)c1cncc(/C=C/c2ccccc2C)c1` has an inhibition of 3.58%.
For `NC(=O)c1ccc2c(-c3ccnc(NCCCO)n3)c(-c3ccc(F)cc3)nn2c1`, the inhibition was 7.11%.
`N#Cc1cccc(Nc2ncc(-c3ccccc3)o2)c1` gave an inhibition of 3.29%.
`CN1CCN(Cc2ccc(-c3cc4ncnc(Nc5ccc(OCc6cccc(F)c6)c(Cl)c5)c4s3)o2)CC1` was tested, and the inhibition was 2.82% and 5.97%.
`NS(=O)(=O)c1cccc(N/C=C2\C(=O)Nc3ccccc32)c1` was tested, and the inhibition was 6.37%.
For `COc1ccc(Nc2ncc(-c3ccccc3)o2)cc1OC`, the inhibition was 3.33%.
With `CCn1c(-c2nonc2N)nc2cncc(C(=O)NCCNC)c21` the inhibition was 6.55%.
For `NS(=O)(=O)c1ccc(N/N=C2\C(=O)Nc3cccc(CCc4ccncc4)c32)cc1`, the inhibition was 0.73%.
In the case of `c1ccc(-c2n[nH]cc2-c2ccnc(-c3ccc(OCCn4ccnc4)cc3)c2)nc1`, the inhibition is reported as 0.37%.
In the case of `c1cnn2ncc(-c3ccnc(NCCCN4CCOCC4)n3)c2c1`, the inhibition is reported as 5.79%.
`CCN1CCC(C(=O)Nc2n[nH]c3nnc(-c4cccc(F)c4F)cc23)CC1` gave an inhibition of -4.76%.
Compound `O=C(Nc1n[nH]c2nnc(-c3cccnc3)cc12)C1CC1` has an inhibition of 1.55%.
